Results as given in PubChem BioAssay (NCI).
This is part of a sample that, as a whole, favours compounds with a hit. Of some 83,000 tested, about 20% had one in any assay.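 Growth was measured after 48 h exposure to one concentration of compound in 96-well plates. Values under 10 count as active.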 A number with no mark means an inactive call. Calls of active or inactive are those of the source.

Key:
Assay in all cases: NCI-60 one-dose screen, 48 h (100 = growth as untreated, 0 = no growth, -100 = all killed)
Details in all cases: 10 µM unless noted
HCT-15 colon = system: HCT-15 colon
HT29 colon = system: HT29 colon
SNB-75 CNS = system: SNB-75 CNS
SNB-19 CNS = system: SNB-19 CNS
U251 CNS = system: U251 CNS
PC-3 prostate = system: PC-3 prostate
SK-MEL-5 melanoma = system: SK-MEL-5 melanoma
UACC-62 melanoma = system: UACC-62 melanoma
SK-MEL-28 melanoma = system: SK-MEL-28 melanoma
SK-MEL-2 melanoma = system: SK-MEL-2 melanoma
EKVX NSCLC = system: EKVX NSCLC
SN12C renal = system: SN12C renal
UO-31 renal = system: UO-31 renal
TK-10 renal = system: TK-10 renal
ACHN renal = system: ACHN renal
CAKI-1 renal = system: CAKI-1 renal
A498 renal = system: A498 renal
CCRF-CEM leukemia = system: CCRF-CEM leukemia
MOLT-4 leukemia = system: MOLT-4 leukemia

Row | SMILES | growth (HCT-15 colon) | growth (HT29 colon) | growth (SNB-75 CNS) | growth (SNB-19 CNS) | growth (U251 CNS) | growth (PC-3 prostate) | growth (SK-MEL-5 melanoma) | growth (UACC-62 melanoma) | growth (SK-MEL-28 melanoma) | growth (SK-MEL-2 melanoma) | growth (EKVX NSCLC) | growth (SN12C renal) | growth (UO-31 renal) | growth (TK-10 renal) | growth (ACHN renal) | growth (CAKI-1 renal) | growth (A498 renal) | growth (CCRF-CEM leukemia) | growth (MOLT-4 leukemia)
1 | C=C(C)[C@@H]1CC[C@]2(C=NCCCNCCCCNCCCN)CC[C@]3(C)[C@H](CC[C@@H]4[C@@]5(C)CCCNC(C)(C)[C@@H]5CC[C@]43C)[C@@H]12 | 82.6% | 39% | 114% | 88.3% | 91.6% | 85.9% | 96% | 100% | 111% | 132% | 102% | 91.1% | 92.1% | 120% | 105% | 80.6% | 95.6% | 94.4% | 93.4%
2 | Cc1nc([P+](c2ccccc2)(c2ccccc2)c2ccccc2)c(Sc2sc(-c3ccccc3)nc2[P+](c2ccccc2)(c2ccccc2)c2ccccc2)o1 | 30.2% | 4.54% (active) | -3.87% (active) | 16.2% | 14.3% | 3.44% (active) | -17.1% (active) | 19.2% | 54.5% | 3.95% (active) | 14.8% | 7.4% (active) | 20.9% | 38.7% | 17.3% | 15.4% | -9.69% (active) | 18.4% | 13%
3 | Cn1cccc1/C=C1/SC(=S)N(CCc2ccc(O)cc2)C1=O | 22.7% | 94.9% | 41.2% | 47.2% | 41.8% | 69% | 44.2% | 24.9% | 57.3% | 64.7% | 61% | 60% | 53.7% | 110% | 59.9% | 44.7% | 81.8% | 21.9% | 31%
4 | O=C(NO)c1ccc(Cn2c(=O)n(-c3ccccc3)c(=O)c3ccccc32)cc1 | 39.6% | 41% | 20.9% | 33.4% | -3.66% (active) | -7.98% (active) | 16.5% | -24.6% (active) | -1.55% (active) | 5.92% (active) | 21.6% | 44.1% | 50.5% | 28.1% | 55.7% | 56.9% | -10.7% (active) | 2% (active) | -2.07% (active)
5 | C=C(C)[C@@H]1CC[C@]2(C)[C@H](CC[C@@H]3[C@H]4[C@H]5OC[C@@]4(CCC5(C)C)CC[C@]32C)[C@@]1(C)CCCN | -79.6% (active) | 6.05% (active) | 95.2% | 94.2% | -19.2% (active) | 64% | 97.4% | 98.5% | 34.7% | 101% | 71.2% | 75.6% | 63.8% | 130% | 59% | 3.89% (active) | 118% | 51.8% | 10.5%
6 | Cc1ccc(-c2ccc(/C=C(\C#N)c3nc(-c4ccco4)cs3)o2)cc1 | 69.2% | 102% | 84.9% | 99.6% | 98.7% | 100% | 87.8% | 87.5% | 112% | 104% | 52.1% | 97.1% | 79% | 69.9% | 98.6% | 94.5% | 106% | 79.1% | 94.6%
7 | COc1ccc(/C=C(\C#N)c2cc3ccccc3n2S(C)(=O)=O)cc1 | 46.4% | 102% | 73.1% | 82.3% | 96.8% | 80.2% | 87.8% | 58.1% | 82.5% | 101% | 85.9% | 90.8% | 56.2% | 125% | 91.2% | 53.2% | 99.2% | 86% | 89.8%
8 | O=C1C=Cc2ncccc2C1=O | 80.3% | 108% | 119% | 85.2% | 42.2% | 88.5% | 92.9% | 90.7% | 121% | 114% | 64.7% | 65.2% | 68.3% | 111% | 76.1% | 81.2% | 125% | -37.5% (active) | 0.968% (active)
9 | COC(=O)[C@]12CC[C@@H](C(=O)/C=C/c3cccnc3)[C@@H]1[C@H]1CC[C@@H]3[C@@]4(C)C/C(=C/c5cccnc5)C(=O)C(C)(C)[C@@H]4CC[C@@]3(C)[C@]1(C)CC2 | -46.2% (active) | -45.5% (active) | -98.7% (active) | -87.6% (active) | -87.9% (active) | -14.1% (active) | -98.9% (active) | -67.9% (active) | -96.3% (active) | -61.1% (active) | -76.3% (active) | -77.8% (active) | -100% (active) | -60.5% (active) | -100% (active) | -78.7% (active) | -91.2% (active) | 0.953% (active) | -31.3% (active)
10 | C=C(C)[C@@H]1CC[C@]2(C(=O)N3CCN(C)CC3)CC[C@]3(C)[C@H](CC[C@@H]4[C@@]5(C)C/C(=C/c6ccc(C(F)(F)F)cc6)C(=O)C(C)(C)[C@@H]5CC[C@]43C)[C@@H]12 | 86.5% | 95.7% | 80.7% | 97.3% | 87.1% | 78.8% | 99.1% | 96.3% | 104% | 106% | 87.7% | 92.9% | 73.5% | 105% | 96.4% | 68.7% | 97.4% | 88% | 63.8%
11 | C=C(C)[C@@H]1CC[C@]2(C)CC[C@]3(C)[C@H](CC[C@@H]4[C@@]5(C)CCCNC(C)(C)[C@@H]5CC[C@]43C)[C@@H]12 | 19.2% | 3.37% (active) | 85.9% | 96.3% | 11.9% | 78.9% | 98.4% | 105% | 105% | 119% | 103% | 82.1% | 88.2% | 142% | 95.5% | 75.3% | 79.7% | 52% | 46.6%
12 | COc1ccc2c(c1)C(Br)=C(CCO)C2c1ccccc1 (stereo not drawn) | 87.6% | 41.8% | 57% | 57.7% | 55.8% | 54.5% | 96.5% | 60% | 69.5% | 85% | 75.8% | 99.2% | 62.4% | 67% | 4.96% (active) | 37% | 35.6% | 95.2% | 114%
